Results: the supplement of paper PMC11732987, “Enantioselective OTUD7B fragment discovery through chemoproteomics screening and high-throughput optimisation” (Communications Chemistry, 2025)

How the values were obtained:
Assay in all cases: log2 ratio of Biotin-Ahx-Ub-VS probe labelling (fragment/DMSO); higher = less target engagement (more negative = stronger competition), active = hit call of the paper (q ≤ 0.05, log2 ratio ≤ -1)
Conditions in all cases: compound concentration: 200 uM; treatment time: 3 h
USP42 = target: T1, USP42 (UniProt Q9H9J4)
T1 sequence (whole entry): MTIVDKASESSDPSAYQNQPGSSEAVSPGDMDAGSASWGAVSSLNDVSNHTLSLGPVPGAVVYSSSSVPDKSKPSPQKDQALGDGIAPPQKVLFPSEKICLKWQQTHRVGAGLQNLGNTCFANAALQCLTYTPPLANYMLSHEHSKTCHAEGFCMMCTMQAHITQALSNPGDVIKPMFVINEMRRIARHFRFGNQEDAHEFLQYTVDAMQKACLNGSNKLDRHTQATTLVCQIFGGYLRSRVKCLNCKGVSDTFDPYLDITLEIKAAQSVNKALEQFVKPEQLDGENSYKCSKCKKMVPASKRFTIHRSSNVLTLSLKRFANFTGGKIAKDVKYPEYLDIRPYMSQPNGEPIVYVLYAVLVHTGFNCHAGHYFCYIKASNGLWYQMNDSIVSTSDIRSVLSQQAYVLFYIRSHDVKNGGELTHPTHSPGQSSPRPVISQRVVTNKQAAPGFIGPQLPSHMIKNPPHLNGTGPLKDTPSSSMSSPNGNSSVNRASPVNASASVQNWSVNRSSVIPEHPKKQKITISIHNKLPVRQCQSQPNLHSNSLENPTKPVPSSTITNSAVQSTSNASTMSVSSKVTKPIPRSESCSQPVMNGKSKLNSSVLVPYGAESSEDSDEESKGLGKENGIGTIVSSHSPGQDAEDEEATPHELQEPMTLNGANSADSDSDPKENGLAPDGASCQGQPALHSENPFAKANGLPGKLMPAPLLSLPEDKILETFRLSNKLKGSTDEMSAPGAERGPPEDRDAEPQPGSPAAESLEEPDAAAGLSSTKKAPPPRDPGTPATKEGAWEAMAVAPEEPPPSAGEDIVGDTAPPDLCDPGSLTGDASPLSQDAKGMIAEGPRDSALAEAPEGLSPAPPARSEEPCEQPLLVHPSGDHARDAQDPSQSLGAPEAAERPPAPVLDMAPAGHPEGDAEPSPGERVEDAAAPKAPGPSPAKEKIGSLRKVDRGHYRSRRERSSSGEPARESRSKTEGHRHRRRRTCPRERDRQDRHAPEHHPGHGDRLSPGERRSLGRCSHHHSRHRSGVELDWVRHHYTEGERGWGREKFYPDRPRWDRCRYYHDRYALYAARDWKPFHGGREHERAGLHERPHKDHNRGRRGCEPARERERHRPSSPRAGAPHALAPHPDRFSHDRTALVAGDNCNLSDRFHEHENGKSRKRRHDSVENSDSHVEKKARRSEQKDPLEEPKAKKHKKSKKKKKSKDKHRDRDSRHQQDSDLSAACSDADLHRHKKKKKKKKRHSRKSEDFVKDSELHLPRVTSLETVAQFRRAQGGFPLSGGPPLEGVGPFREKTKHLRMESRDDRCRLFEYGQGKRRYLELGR
Summary of the method: (§1)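 HEK293T lysate, 495 µg per sample in Tris/CHAPS/IGEPAL buffer with protease inhibitors, was treated in triplicate with fragment at 200 µM or vehicle for 3 h and then with Biotin-Ahx-Ub-VS at 0.5 µM final for 1 h. Labelled DUBs were NeutrAvidin-enriched, digested with LysC and trypsin, and run by diaPASEF LC-MS/MS. Spectronaut label-free quantities were global-median-normalised, and values are average log2 fragment/vehicle ratios by unpaired t-test on proteins with ≥2 unique peptides.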

USP46 = USP46 (UniProt P62068)
Chain of USP46 (P62068 whole entry): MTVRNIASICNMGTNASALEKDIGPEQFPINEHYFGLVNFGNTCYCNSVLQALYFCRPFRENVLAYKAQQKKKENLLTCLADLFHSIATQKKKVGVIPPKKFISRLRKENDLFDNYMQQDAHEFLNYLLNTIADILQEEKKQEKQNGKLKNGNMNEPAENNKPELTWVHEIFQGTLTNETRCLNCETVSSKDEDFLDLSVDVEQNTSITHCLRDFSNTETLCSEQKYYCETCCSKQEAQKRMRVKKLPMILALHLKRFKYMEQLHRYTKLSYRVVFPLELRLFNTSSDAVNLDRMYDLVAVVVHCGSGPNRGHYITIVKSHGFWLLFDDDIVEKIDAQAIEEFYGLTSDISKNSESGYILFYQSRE
Summary of the method: as §1

USP47 = target: T2, USP47 (UniProt Q96K76)
T2 sequence (whole entry): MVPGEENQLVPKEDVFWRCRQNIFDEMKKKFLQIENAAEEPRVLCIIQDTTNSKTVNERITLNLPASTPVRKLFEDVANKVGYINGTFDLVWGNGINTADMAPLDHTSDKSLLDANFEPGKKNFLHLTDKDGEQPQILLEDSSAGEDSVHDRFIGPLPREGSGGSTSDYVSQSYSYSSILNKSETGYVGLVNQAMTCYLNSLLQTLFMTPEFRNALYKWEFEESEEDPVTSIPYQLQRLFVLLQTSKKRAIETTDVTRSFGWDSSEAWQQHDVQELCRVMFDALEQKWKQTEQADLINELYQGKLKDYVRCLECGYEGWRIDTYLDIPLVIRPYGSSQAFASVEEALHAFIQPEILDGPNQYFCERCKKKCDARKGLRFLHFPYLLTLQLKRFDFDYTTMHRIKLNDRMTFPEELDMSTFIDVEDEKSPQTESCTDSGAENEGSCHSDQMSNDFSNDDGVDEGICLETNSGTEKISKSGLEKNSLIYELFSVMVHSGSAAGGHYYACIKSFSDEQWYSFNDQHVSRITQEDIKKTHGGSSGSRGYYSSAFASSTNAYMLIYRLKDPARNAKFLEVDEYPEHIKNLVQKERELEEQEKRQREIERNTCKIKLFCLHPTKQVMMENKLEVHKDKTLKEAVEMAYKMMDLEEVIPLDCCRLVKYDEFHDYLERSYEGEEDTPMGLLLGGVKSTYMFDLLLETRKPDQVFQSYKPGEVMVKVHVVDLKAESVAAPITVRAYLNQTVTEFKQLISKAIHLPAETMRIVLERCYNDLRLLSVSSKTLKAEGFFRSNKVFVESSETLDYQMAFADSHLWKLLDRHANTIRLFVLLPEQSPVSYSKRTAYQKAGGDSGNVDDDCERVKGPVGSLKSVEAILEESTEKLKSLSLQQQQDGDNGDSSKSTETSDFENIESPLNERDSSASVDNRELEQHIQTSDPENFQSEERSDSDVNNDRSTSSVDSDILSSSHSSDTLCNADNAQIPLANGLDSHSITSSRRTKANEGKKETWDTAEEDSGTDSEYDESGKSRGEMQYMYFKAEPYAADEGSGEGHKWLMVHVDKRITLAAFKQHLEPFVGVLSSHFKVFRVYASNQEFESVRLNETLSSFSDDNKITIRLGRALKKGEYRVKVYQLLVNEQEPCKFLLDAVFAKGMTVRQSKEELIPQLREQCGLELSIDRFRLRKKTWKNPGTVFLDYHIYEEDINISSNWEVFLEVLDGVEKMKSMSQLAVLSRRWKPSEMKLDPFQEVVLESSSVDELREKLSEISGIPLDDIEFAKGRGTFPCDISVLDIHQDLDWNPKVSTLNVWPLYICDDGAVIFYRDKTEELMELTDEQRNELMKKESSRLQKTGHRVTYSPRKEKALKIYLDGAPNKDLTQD
Summary of the method: as §1

USP48 = target: T3, USP48 (UniProt Q86UV5)
T3 sequence (whole entry): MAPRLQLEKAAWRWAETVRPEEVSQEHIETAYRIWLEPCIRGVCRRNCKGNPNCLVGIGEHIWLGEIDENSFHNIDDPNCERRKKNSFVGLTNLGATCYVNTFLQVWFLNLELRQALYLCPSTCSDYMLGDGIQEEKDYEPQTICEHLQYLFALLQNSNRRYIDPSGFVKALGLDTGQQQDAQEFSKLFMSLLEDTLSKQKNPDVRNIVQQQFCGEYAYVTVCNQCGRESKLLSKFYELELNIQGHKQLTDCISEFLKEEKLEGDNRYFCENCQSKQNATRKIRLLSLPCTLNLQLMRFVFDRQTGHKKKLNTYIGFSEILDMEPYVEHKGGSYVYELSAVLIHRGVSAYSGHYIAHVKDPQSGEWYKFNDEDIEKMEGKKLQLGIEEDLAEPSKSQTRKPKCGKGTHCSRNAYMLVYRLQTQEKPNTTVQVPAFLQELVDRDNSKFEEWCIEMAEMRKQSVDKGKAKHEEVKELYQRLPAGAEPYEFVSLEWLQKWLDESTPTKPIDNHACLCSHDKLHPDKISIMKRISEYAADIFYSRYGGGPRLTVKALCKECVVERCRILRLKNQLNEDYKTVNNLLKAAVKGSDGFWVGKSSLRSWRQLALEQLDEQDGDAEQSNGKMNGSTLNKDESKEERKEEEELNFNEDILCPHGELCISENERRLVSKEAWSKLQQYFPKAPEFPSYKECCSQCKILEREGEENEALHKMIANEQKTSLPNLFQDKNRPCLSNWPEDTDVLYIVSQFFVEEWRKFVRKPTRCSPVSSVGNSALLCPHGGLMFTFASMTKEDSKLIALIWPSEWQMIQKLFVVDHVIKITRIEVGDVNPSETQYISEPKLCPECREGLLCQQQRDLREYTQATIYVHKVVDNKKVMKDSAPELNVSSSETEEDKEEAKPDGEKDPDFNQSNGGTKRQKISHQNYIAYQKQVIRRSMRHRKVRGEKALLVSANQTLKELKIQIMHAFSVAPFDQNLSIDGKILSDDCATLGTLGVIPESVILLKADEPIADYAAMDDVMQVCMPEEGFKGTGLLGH
Summary of the method: as §1

USP5 = target: T4, USP5 (UniProt P45974)
T4 sequence (whole entry): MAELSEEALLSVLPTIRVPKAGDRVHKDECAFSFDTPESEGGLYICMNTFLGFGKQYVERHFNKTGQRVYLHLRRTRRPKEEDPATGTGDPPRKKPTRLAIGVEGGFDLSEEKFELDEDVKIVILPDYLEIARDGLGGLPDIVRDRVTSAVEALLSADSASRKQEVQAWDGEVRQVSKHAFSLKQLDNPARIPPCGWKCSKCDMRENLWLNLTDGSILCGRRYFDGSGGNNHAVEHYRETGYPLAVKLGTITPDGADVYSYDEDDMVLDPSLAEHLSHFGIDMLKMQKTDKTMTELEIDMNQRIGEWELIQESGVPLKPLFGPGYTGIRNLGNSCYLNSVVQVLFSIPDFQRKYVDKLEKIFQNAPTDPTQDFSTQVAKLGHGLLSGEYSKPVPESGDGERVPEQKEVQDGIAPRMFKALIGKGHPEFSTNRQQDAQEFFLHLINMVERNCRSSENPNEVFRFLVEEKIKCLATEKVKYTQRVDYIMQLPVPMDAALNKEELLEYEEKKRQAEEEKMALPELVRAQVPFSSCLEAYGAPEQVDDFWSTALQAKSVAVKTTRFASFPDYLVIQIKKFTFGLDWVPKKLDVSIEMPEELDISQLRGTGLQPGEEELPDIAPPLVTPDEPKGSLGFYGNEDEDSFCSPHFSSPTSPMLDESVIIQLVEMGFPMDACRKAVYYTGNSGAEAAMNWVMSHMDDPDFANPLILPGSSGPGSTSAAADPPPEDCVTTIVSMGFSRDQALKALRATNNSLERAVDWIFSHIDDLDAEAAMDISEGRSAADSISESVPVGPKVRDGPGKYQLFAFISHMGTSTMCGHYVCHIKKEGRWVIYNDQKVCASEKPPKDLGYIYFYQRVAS
Summary of the method: as §1

USP54 = USP54 (UniProt Q70EL1)
Chain of USP54 (Q70EL1 whole entry): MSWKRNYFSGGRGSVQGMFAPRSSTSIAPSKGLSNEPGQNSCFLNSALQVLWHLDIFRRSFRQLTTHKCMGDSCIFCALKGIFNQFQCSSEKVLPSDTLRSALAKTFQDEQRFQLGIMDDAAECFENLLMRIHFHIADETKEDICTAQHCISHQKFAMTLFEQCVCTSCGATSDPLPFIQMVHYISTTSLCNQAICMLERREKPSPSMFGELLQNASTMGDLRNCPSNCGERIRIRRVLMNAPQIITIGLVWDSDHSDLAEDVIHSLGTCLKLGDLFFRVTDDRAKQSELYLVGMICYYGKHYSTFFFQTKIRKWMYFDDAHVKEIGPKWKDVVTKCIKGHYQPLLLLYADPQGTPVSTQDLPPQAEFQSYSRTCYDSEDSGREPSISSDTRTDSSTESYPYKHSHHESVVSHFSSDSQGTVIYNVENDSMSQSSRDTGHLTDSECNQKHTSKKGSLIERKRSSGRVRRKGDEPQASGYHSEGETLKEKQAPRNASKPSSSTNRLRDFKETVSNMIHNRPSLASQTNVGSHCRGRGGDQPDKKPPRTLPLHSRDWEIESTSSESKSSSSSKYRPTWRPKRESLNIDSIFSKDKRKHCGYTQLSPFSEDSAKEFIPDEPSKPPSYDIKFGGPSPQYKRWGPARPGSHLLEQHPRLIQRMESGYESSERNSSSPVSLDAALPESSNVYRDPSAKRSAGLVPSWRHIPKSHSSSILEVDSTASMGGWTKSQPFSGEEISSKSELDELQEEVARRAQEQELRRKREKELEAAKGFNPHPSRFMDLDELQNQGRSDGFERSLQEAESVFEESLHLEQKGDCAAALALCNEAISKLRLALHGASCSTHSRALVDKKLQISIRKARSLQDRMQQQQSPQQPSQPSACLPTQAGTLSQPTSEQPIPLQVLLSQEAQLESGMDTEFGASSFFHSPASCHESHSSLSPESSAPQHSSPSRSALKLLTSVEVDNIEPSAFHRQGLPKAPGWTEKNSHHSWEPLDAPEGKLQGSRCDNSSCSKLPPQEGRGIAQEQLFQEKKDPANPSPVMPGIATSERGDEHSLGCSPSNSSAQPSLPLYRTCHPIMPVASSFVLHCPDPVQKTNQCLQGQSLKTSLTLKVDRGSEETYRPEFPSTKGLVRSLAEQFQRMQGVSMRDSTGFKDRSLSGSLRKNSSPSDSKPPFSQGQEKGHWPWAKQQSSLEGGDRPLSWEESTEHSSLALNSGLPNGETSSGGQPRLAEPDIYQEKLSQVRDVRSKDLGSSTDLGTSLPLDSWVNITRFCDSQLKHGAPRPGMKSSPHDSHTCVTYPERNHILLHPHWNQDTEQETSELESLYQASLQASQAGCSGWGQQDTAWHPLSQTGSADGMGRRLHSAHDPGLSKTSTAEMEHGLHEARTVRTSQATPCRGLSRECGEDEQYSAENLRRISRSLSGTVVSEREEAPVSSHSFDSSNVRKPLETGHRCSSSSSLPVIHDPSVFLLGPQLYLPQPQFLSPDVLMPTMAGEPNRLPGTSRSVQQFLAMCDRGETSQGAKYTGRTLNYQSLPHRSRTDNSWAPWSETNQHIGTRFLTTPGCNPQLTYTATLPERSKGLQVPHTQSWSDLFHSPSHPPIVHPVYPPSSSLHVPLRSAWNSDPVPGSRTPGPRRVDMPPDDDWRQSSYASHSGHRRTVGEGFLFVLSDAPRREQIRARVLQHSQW
Summary of the method: as §1

USP7 = USP7 (UniProt Q93009)
Chain of USP7 (Q93009 whole entry, looked up): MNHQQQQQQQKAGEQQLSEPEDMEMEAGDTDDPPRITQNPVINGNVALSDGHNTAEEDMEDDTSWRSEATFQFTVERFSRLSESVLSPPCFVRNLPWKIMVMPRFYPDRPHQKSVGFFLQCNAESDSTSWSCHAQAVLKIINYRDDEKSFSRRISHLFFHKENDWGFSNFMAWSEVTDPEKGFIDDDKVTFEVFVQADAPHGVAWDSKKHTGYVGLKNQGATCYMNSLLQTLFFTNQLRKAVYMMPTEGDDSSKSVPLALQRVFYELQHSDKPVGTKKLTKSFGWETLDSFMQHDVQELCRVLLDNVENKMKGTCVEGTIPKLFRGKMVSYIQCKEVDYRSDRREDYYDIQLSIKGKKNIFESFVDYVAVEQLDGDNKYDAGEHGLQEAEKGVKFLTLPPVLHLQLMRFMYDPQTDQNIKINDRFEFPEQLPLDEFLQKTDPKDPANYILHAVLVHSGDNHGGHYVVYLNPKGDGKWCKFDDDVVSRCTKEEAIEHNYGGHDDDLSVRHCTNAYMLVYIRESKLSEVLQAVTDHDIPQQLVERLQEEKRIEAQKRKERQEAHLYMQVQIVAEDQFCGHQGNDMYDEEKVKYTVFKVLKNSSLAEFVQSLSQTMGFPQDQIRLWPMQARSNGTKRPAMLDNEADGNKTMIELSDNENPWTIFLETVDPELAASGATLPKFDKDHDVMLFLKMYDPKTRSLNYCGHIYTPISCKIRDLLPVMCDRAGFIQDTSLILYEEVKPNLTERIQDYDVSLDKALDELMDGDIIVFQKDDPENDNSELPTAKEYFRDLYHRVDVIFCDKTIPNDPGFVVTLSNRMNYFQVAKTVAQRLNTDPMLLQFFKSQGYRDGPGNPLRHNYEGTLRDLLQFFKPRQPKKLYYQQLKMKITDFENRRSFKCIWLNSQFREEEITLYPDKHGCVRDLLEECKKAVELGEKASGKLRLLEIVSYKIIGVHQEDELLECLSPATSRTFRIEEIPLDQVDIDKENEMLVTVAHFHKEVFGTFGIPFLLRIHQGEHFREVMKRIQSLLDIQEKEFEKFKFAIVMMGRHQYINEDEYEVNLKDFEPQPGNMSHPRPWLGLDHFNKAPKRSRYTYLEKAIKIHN
Summary of the method: as §1

USP8 = target: T5, USP8 (UniProt P40818)
T5 sequence (whole entry): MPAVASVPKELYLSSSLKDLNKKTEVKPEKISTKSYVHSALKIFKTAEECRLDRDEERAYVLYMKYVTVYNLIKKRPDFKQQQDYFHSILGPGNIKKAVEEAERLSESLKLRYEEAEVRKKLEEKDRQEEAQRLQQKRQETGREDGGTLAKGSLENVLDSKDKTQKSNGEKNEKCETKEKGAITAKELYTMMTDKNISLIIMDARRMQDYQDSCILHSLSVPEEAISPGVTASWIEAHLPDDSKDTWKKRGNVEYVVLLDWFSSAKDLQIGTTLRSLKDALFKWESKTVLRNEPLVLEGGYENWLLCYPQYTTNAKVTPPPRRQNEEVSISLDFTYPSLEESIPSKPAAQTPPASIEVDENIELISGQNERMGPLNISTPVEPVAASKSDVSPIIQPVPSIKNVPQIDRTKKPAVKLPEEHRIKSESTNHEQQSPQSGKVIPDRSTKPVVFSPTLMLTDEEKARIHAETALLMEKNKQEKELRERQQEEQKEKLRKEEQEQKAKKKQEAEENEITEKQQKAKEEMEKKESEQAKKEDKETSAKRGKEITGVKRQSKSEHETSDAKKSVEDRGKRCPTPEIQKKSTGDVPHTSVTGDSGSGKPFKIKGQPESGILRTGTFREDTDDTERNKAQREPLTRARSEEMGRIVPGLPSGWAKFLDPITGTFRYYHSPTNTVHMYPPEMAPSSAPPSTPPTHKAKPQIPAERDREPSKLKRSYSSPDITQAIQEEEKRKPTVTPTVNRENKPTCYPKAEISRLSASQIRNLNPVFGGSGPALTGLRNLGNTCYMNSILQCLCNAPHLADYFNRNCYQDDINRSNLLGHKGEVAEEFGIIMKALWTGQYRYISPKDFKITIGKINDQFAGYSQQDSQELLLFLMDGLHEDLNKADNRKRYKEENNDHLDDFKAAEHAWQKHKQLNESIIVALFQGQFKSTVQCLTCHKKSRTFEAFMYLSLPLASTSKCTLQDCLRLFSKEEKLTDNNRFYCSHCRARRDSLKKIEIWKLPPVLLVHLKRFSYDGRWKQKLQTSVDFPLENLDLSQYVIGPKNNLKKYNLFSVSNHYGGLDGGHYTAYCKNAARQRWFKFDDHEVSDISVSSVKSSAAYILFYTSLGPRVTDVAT
Summary of the method: as §1

USP9X = USP9X (UniProt Q93008)
Summary of the method: as §1

UniProt O00487 = target: UniProt O00487
Chain of UniProt O00487 (O00487 whole entry): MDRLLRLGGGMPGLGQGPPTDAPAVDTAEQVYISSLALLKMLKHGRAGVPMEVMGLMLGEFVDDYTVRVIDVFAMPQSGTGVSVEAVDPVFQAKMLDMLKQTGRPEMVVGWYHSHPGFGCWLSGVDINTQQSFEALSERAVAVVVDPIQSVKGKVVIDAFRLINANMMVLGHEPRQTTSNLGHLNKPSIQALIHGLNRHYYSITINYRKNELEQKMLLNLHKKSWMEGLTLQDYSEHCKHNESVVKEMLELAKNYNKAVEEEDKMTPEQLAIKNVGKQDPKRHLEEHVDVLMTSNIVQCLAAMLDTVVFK
Summary of the method: as §1

Measured: log2 ratio of Biotin-Ahx-Ub-VS probe labelling

Cc1cccn2cc(CCNC(=O)CCl)nc12.Cl
inactive: USP42 0.274 | USP46 -0.16 | USP47 0.127 | USP48 -0.182 | USP5 -0.331 | USP54 0.0379 | USP7 -0.51 | USP8 -0.181 | USP9X -0.145 | UniProt O00487 -0.197

O=C(CCl)NC1CCCCNC1=O (stereo not given)
inactive: USP42 0.0716 | USP46 -0.113 | USP47 -0.161 | USP48 -0.154 | USP5 -0.327 | USP54 0.114 | USP7 -0.264 | USP8 -0.134 | USP9X -0.297 | UniProt O00487 -0.13

NS(=O)(=O)c1ccc(Cl)c(NC(=O)CCl)c1
inactive: USP42 0.0225 | USP46 -0.123 | USP47 -0.247 | USP48 -0.536 | USP5 0.233 | USP54 -0.00214 | USP7 -0.207 | USP8 -0.125 | USP9X -0.31 | UniProt O00487 -0.0819

O=C(CCl)NCCc1ccc(F)cc1
inactive: USP42 0.0996 | USP46 0.235 | USP47 -0.0571 | USP48 -0.229 | USP5 0.066 | USP54 0.699 | USP7 -0.0342 | USP8 -0.0379 | USP9X -0.0191 | UniProt O00487 0.113
